tim23-1 inh = growth inhibitors of tim23-1 mutant yeast, primary screen, luminescence, uHTS; inhibition, % at 20 µM; hit rate 1.3% among 330,000; S. cerevisiae tim23-1 growth, BacTiter-Glo luminescence, 24 h; AID 463212, 2010;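 active = growth inhibition of the mutant yeast at or above 50%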;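 note: temperature-sensitive mutant grown at 25 °C; plate controls were DMSO-treated mutant yeast for no effect and medium wells lacking yeast for full effect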
PfHsp90 set2 = growth inhibition of PfHsp90-expressing yeast, primary screen, antimalarial PfHsp90 inhibitor project, S. cerevisiae, BacTiter-Glo luminescence, single point, set 2; hit rate 0.32% among 310,000; inhibition, % at 9.4 µM; AID 504621, 2011; BacTiter-Glo ATP, 48 h; yeast lacking PDR1 and PDR3 efflux regulators;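 active = every replicate shows inhibition above about 80%, whatever the replicate mean, limit read from the data; inconclusive = mean inhibition reaches the set limit but some replicate falls short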;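 note: 0% = DMSO neutral controls and 100% = 20 µM radicicol positive controls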
tim10-1 inh = growth inhibitors of tim10-1 mutant yeast, primary screen, luminescence, uHTS; inhibition, % at 20 µM; hit rate 2.2% among 330,000; S. cerevisiae tim10-1 ts strain growth, BacTiter-Glo, 24 h;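 active = inhibition of at least 40%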;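 note: mutant grown at 25 °C; 0% = DMSO wells with yeast and 100% = wells holding no yeast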
TIM10 inh = growth inhibitors of isogenic TIM10 control yeast, primary screen, counter-screen for tim10-1 yeast inhibitor project, luminescence, uHTS | S. cerevisiae TIM10 strain growth, BacTiter-Glo luminescence, 24 h | inhibition, % at 10 µM | hit rate 1.4% among 330,000 | AID 463195, 2010;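 active = inhibition of 40% or more at the single tested concentration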;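 note: wild-type TIM10 isogenic control strain grown at permissive 25 °C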
SKKanGAS inh = S. pyogenes SKKanGAS growth inhibitors in kanamycin, primary screen, streptokinase expression inhibitor project, SKKanGAS strain, BacTiter-Glo luminescence; 6 h; inhibition, % at 7.5 µM; hit rate 1.3% among 300,000; AID 1662, 2009;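 active = mean replicate score, as percent of positive control median, at least 50; inconclusive = mean below 50 but one replicate at or above 50; inactive = mean and every replicate below 50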;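 note: strain carries kanamycin resistance gene driven by streptokinase promoter and grows in 40 µg/ml kanamycin; loss of luminescence reflects streptokinase promoter inhibition or plain growth inhibition; 0% = median of DMSO wells and 100% = positive control at its reference dose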
V-ATPase pHluor = regulators of yeast V-ATPase proton pumping, primary screen, pHLuorin cytosolic pH fluorescence | S. cerevisiae | response, % at 10 µM | hit rate 0.37% among 350,000 | AID 504577, 2011; in the data active = response mostly above about 7.3%, no sharp cut-off; inactive = mostly below about 5.4%; note: actives read high
tim23-1 confirm = tim23-1 mutant yeast growth inhibitors, confirmation, luminescence, single concentration; S. cerevisiae tim23-1 growth, BacTiter-Glo luminescence, 24 h; shares compounds with tim23-1 inh; inhibition, % at 20 µM; hit rate 83% among 4,400;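 active = inhibition above about 39% in either of two replicate wells at 20 µM, limit read from the data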;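 note: temperature-sensitive tim23-1 mutant grown at 25 °C; 0% = DMSO wells with yeast and 100% = medium wells without yeast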
The depositor's hits bear a star; ? = inconclusive; . = no result shown. Hits are enriched below; roughly 4.6% of the tested compounds scored in any of these assays.

SMILES	tim23-1 inh	PfHsp90 set2	tim10-1 inh	TIM10 inh	SKKanGAS inh	V-ATPase pHluor	tim23-1 confirm
Cc1ccccc1C(=O)Oc1cccc2c(O)cccc12	72.4*	-14.9	27.9	30.2	9.3	-0.1	49.1*
CSCC[C@H](NC(=O)Cc1c(C)c2c(cc(C)c3c(C)coc32)oc1=O)C(=O)O	18.5	-13.1	26.3	16.0	4.7	1.2	.
O=C(NCCCn1ccnc1)C1CCN(S(=O)(=O)c2cc([N+](=O)[O-])ccc2Cl)CC1	3.8	16.8	7.2	-4.4	.	-2.1	.
CCOc1cc(NCc2ccccc2)c2ncn(C(C)C)c2c1	62.8*	-4.9	-8.1	21.7	.	-0.1	40.1*
COc1ccc(-c2cc(-c3ccc(C)cc3)n[nH]2)c(O)c1	54.1*	1.4	8.4	20.8	77.1*	0.5	-21.1
O=C(Nc1ccc(Cl)cc1)c1cccs1	61.1*	-2.6	-4.8	36.8	2.6	3.7	58.6*
C=CCC1Cc2c(Br)cccc2C(CC=C)N1 (stereo not drawn)	52.9*	10.1	33.2	19.9	8.8	-2.5	45.6*
O=C(COC(=O)c1ccccc1O)NC12CC3CC(CC(C3)C1)C2	47.4	3.5	-2.3	21.8	.	-3.0	.
Cc1c(Cl)cccc1NCC(=O)Nc1ccc(Cl)cc1F	54.4*	0.0	26.1	30.2	-14.7	0.1	41.9*
CC(=O)NC(c1ccc(Cl)cc1Cl)c1ccc2cccnc2c1O (stereo not drawn)	57.8*	106.1*	-1.0	-36.5	73.2*	1.2	57.0*
Cc1c(Cl)cccc1NC(=S)NCc1cccs1	25.8	8.2	36.8	36.4	12.5	-7.7	.
N#C/C(=C\c1ccc(O)cc1)c1nc2ccccc2o1	54.4*	9.5	33.1	36.2	-12.7	-2.3	61.3*
CCN(CC)c1ccc(NC(=S)NC(=O)C2CCC2)cc1	57.9*	1.5	39.4	29.0	-6.5	2.6	32.2
CC(=O)n1cc(N(C(=O)CCl)c2ccc([N+](=O)[O-])cc2)c2ccccc21	63.9*	3.3	31.6	36.3	7.9	-0.3	48.6*
CC(C)(C)N1C(=O)c2ccc(C(=O)Nc3nccs3)cc2C1=O	57.6*	-1.7	4.7	7.9	-3.9	0.2	58.8*
COc1ccc(N(C)S(=O)(=O)c2cccc(C(=O)N(C)Cc3ccc(C)o3)c2)cc1	13.4	1.4	22.3	15.5	1.0	3.6	.
O=C(CCl)Nc1cn(-c2ccccc2)nc1-c1ccc(F)cc1	60.6*	.	27.6	11.6	-0.6	-1.7	31.6
O=[N+]([O-])c1ccc(N=Nc2c(O)[nH]c3ccc(F)cc23)cc1	50.0*	-22.2	35.1	2.8	14.1	-0.4	13.1
COc1cc(/C=C/C(=O)OCC(=O)c2ccc(OC(F)F)cc2)ccc1O	64.7*	-0.4	-9.0	10.3	.	2.5	54.4*
O=S(=O)(c1ccc(Cl)cc1)N1CCN(c2ncnc3sccc23)CC1	58.1*	-29.6	-1.1	9.0	.	-0.7	30.6
Cc1ccc(NC(=O)N2CCOCC2)cc1NC(=O)N1CCOCC1	.	.	.	.	.	2.1	.
Cc1ccc2nc(NC(=O)COC(=O)c3cccnc3)sc2c1	53.0*	.	-15.0	31.1	.	3.7	60.1*
O=C(NCCN1C(=O)S/C(=C\c2cccc(Cl)c2Cl)C1=O)C1=COCCO1	54.8*	-22.3	24.8	-106.1	-6.7	-1.1	35.3
CCOc1ccc(/C=C/C(=O)c2cc(Br)ccc(=O)c2O)cc1	.	20.7	.	.	.	-2.2	.
CC(=O)NC(c1ccc2ccccc2c1)c1ccc2cccnc2c1O (stereo not drawn)	55.3*	108.2*	17.7	-28.1	89.2*	-1.2	70.8*
SMILES	tim23-1 inh	PfHsp90 set2	tim10-1 inh	TIM10 inh	SKKanGAS inh	V-ATPase pHluor	tim23-1 confirm
CC(=O)c1cccc(NC(=O)CN2C(=O)C(=O)N(Cc3ccco3)C2=O)c1	-5.4	.	-3.2	-6.8	.	-1.1	.
COc1ccccc1N1CCN(C(=O)c2cc(=O)c3ccc(C)cc3o2)CC1	18.5	-4.5	28.1	15.3	2.2	-0.2	.
Cc1ccccc1CS(=O)(=O)c1ncc(Cl)c(C(=O)Nc2ccc(F)cc2)n1	61.9*	114.4*	-1.1	5.7	-12.3	-5.7	-23.2
O=C(COC(=O)/C=C/c1ccccc1Cl)NC1CCCCCC1	0.5	-8.6	26.2	-1.8	-17.3	6.3	.
O=C(O)/C=C/c1ccc(-n2ccnc2)cc1	0.6	4.7	10.4	-0.6	-15.7	-1.2	.
CCN(CC)CCCCNc1ncc2cc(-c3cc(OC)cc(OC)c3)c(NC(=O)NC(C)(C)C)nc2n1	-6.6	-7.1	-9.6	2.9	0.2	0.1	.
C#CCOCCOCCOCCNc1nc(N2CCN(C(=O)CCCCCCCCCCNC(=O)Cn3cc(C[C@@H](C)O)nn3)CC2)nc(N2CCN(C(=O)CCCCCCCCCCNC(=O)[C@H](CCCCN)n3cc(C[C@@H](C)CC)nn3)CC2)n1	53.8*	9.0	34.5	7.5	.	4.1	56.2*
Cc1nc2cc(C(=O)OCC(=O)Nc3cccc(Cl)c3)ccc2n1-c1ccccc1	52.9*	48.9	11.9	15.6	18.8	-0.9	30.0
O=C(CCC1CCCCC1)Nc1cccnc1	15.0	-5.3	23.0	26.9	7.7	-1.3	.
CCn1c(SCC(=O)Nc2oc(C)c3c(C)n[nH]c(=O)c23)nc2sc(C)c(C)c2c1=O	55.3*	-25.2	30.3	29.1	-2.7	0.8	7.5
CSc1cccc(N2CC(C(=O)N3CCN(S(=O)(=O)c4ccccc4Cl)CC3)CC2=O)c1 (stereo not drawn)	19.2	-7.0	2.9	7.9	.	-0.6	.
CC(NCCN(C)C)C(=O)C12CC3CC(CC(C3)C1)C2 (stereo not drawn)	6.2	32.0	-7.7	-22.4	8.6	-0.2	.
Cc1cccc(C(=O)OCC(=O)NC23CC4CC(CC(C4)C2)C3)c1O	56.1*	-0.2	13.8	37.7	.	-2.6	55.8*
N[C@@H](Cc1cc(I)c(Oc2cc(I)c(O)c(I)c2)c(I)c1)C(=O)O	0.4	.	-2.2	-10.5	19.1	.	.
COc1ccc(C(=O)CC(=O)c2ccccc2O)cc1	50.3*	-31.1	3.6	6.6	23.9	1.2	52.5*
Cn1c(SCC(=O)c2ccc(F)cc2)nc2cccnc21	13.2	-3.2	13.2	15.8	1.7	2.0	.
O=C(Nc1ccc2oc(-c3ccccc3)nc2c1)c1cccnc1	56.2*	14.7	13.2	29.5	7.1	-0.6	71.0*
Cc1ccc2c(c1)C(=O)N1[C@H]3c4ccccc4OC[C@@H]3[C@H](c3ccccc3)[C@]1(C)C(=O)N2	57.5*	105.2*	13.7	15.1	.	-4.2	60.2*
CC(C)(C)c1cc(N2CCOCC2)n2ncc(-c3ccccc3)c2n1	18.2	-25.3	23.5	2.6	10.1	-1.3	.
CCOC(=O)c1ccc(NC(=O)/C=C/c2cccs2)cc1	61.2*	13.6	8.7	18.5	-3.9	-1.2	52.1*
